Hits are enriched below; roughly 27% of the tested compounds scored in any of these assays.
CYP2C9 inhib = blockers of cytochrome P450 2C9 activity – biochemical, luminescence, ADME assay, primary screen; inhibition, % at 5 µM; AID 777, 2007; actives 20% (n = 96,000); P11712; CYP2C9 Supersomes, luciferin-H conversion;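 active means blocking of liver enzyme CYP2C9 beyond about 50% at 5 µM, limit read from the data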
CYP2C19 inh = blockers of cytochrome P450 2C19 activity – biochemical, luminescence, ADME assay, primary screen; P33261; actives 21% (n = 96,000); inhibition, % at 5 µM; CYP2C19 Supersomes, luciferin-H EGE luminescence, 30 min;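 active means CYP2C19 inhibition above a set limit at 5 µM in the primary screen, cut at about 50% in these data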;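 further: plate controls were negative control wells for no effect and 2.5 mM tranylcypromine positive control for full effect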
CYP2C19 act = human CYP2C19 activators, primary screen, biochemical, luminescence. Cytochrome P450 2C19 (Homo sapiens), P33261. recombinant CYP2C19, luciferin-H EGE luminescence; active compounds read high; 0 = fully inhibited enzyme, 1 = untreated enzyme. activation factor at 5 µM. 96,000 tested, under 10 active. AID 1025, 2008;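 active means activation factor of at least 2 at 5 µM in the primary screen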;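 further: 0 = wells with 2.5 mM tranylcypromine and 1 = vehicle-only wells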
Cav3 T inh = Cav3.2 calcium influx blockers – cell-based, Fluo-4 calcium fluorescence, FDSS, MLSMR library, primary screen | Cav3.2-expressing cells; active compounds read low | actives 4% (n = 100,000) | B-score at 10 µM | Voltage-dependent T-type calcium channel subunit alpha-1H (Homo sapiens), O95180;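 active means single-dose well whose peak fluorescence ratio is a statistical outlier from its plate by either plate-standardised score or position-corrected B-score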
CYP2C9 activ = human CYP2C9 activators, primary screen, biochemical, luminescence; Cytochrome P450 2C9 (Homo sapiens), P11712; recombinant CYP2C9, luciferin-H conversion; active compounds read high; factor 1 = untreated enzyme, 0 = blocked; activation factor at 5 µM; actives 1.4% (n = 96,000); AID 1024, 2008;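 active means activation factor of 2 or more for CYP2C9 at a 5 µM dose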;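 further: 0 = sulfaphenazole-blocked wells and 1 = vehicle-only wells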
Active calls of the source: *; . = not tested or not shown.

SMILES	CYP2C9 inhib	CYP2C19 inh	CYP2C19 act	Cav3 T inh	CYP2C9 activ
CCOc1ccccc1-c1nc(SCC(=O)O)n[nH]1	-11	-11	1.1	-0.19	1.1
CC(=O)c1c(NC(=O)C(C)C)nc(C)nc1-c1ccccc1	55*	39	0.6	-0.24	0.4
Cc1nn(CC(=O)N2CCN(Cc3ccccc3)CC2)c(=O)c2ccccc12	-13	75*	0.3	-1.3	1.1
COc1cccc(NC(=O)COC(=O)c2cccnc2)c1	35	67*	0.3	-0.023	0.7
CC(C)c1ccc(-c2nnn(Cc3nc4ccccc4s3)n2)cc1	51*	12	0.9	.	0.5
O=C(c1nnc(-c2ccncc2)o1)c1ccccc1Cl	38	84*	0.2	0.04	0.6
Cc1ccc(Cc2cnc(NC(=O)/C(C#N)=C/c3ccc(-c4ccccc4[N+](=O)[O-])o3)s2)cc1	54*	9	0.9	.	0.5
O=C(Nc1nccs1)c1ccc(CSc2nnnn2-c2ccccc2)cc1	92*	92*	0.1	-3.1	0.1
COc1ccccc1NC(=O)CN1CCC(C(=O)c2ccc(F)cc2)CC1	-11	52*	0.5	-1.7	1.1
Cc1ccc(OCc2nc(-c3ccccn3)no2)c(Br)c1	31	84*	0.2	-2.9	0.7
CN(C)/C=N/c1c(C#N)cnn1-c1ncnc2sc(-c3ccccc3)cc12	92*	87*	0.1	-0.27	0.1
CC(C)CC(=O)NC1(C(F)(F)F)C(=O)Nc2c1c(=O)n(C)c(=O)n2C (configuration not stated)	-1	-8	1.1	-0.016	1
O=C(c1ccc(Cl)cc1)c1nnc(-c2ccncc2)o1	47	78*	0.2	-0.21	0.5
O=C(CSc1nc(-c2ccc(F)cc2)cc(C(F)(F)F)n1)NCc1ccco1	.	.	.	-0.79	.
CCN(CC)c1nc2ccccc2nc1C(C#N)C(=O)NCCCOC (configuration not stated)	79*	56*	0.4	-2.5	0.2
Cc1nc2ncnn2c(C)c1CCC(=O)Nc1csc(N)n1	.	.	.	0.23	.
Cc1ccc(C(=O)C(OC(=O)CN2C(=O)c3ccccc3C2=O)c2ccccc2)cc1 (configuration not stated)	18	44	0.6	-5.9*	0.8
CCOCCn1c(SCCc2ccccc2)nc2c1c(=O)[nH]c(=O)n2C	74*	15	0.9	1.3	0.3
COc1ccc(C)cc1S(=O)(=O)N1CCCC(C(=O)NCC2CCCO2)C1 (configuration not stated)	-9	-4	1	0.24	1.1
O=C(NCc1ccc(Cl)cc1)c1ccc(-c2ccccc2C(F)(F)F)o1	.	.	.	-0.12	.
CC(=O)Nc1ccc(S(=O)(=O)Nc2nc3ccccc3nc2N2CCCCCC2)cc1	70*	23	0.8	-3.3	0.3
Fc1ccc(C2CC(c3ccco3)n3ncnc3N2)cc1 (configuration not stated)	.	.	.	-0.4	.
CC(=O)NCCOC(=O)Nc1ccncc1	62*	22	0.8	0.093	0.4
CCOC(=O)CN(C(=O)CCC(=O)Nc1cc(C)on1)C(C(=O)NC1CCCC1)c1cccnc1 (configuration not stated)	6	10	0.9	0.78	0.9
Cc1ccc(C(=O)COC(=O)CNC(=O)c2ccco2)cc1	10	45	0.5	-0.51	0.9
SMILES	CYP2C9 inhib	CYP2C19 inh	CYP2C19 act	Cav3 T inh	CYP2C9 activ
Cc1[nH]c2ccccc2c1Cc1nnc(SCc2ccccc2)o1	27	69*	0.3	-8.6*	0.7
CCN(CC)CCCN1C(=O)C(=O)/C(=C(/O)c2ccccc2)C1c1cc(OC)ccc1OC (configuration not stated)	1	1	1	0.63	1
Cc1nc(NC(=O)COc2ccccc2)sc1C(=O)Nc1ccccc1	47	33	0.7	-0.029	0.5
CC(C)COC(=O)C1[C@H]2C(=O)N(Cc3cccs3)C[C@]23C=C[C@H]1O3 (some centres not stated)	-3	41	0.6	-0.68	1
Cc1ccc(NC(=O)CN(C)CC(=O)Nc2c(C)cccc2C)c(Br)c1	30	5	1	0.82	0.7
Clc1ccccc1Cn1nnc2c(Nc3ccccc3)ncnc21	-22	8	0.9	-0.26	1.2
CCOc1ccc(NC(=O)C2CCN(c3nnnn3-c3ccccc3)CC2)cc1	.	.	.	-0.16	.
CCOC(=O)C1C(c2cccc(Cl)c2Cl)NC(=O)NC1(O)C(F)(F)F (configuration not stated)	1	21	0.8	-0.059	1

Bioassay records: PubChem BioAssay, several laboratories
